PubChem BioAssay AID652040 (Broad Institute, 2013)
Entries with a potency or affinity are not part of this list. Values without a mark were called inactive.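 Rule for the calls: active = falling luciferase signal whose fitted half-maximal concentration is at most twice the top tested dose; inconclusive = flat inhibition between 30 and 70% or a poor curve fit; inactive = the rest.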

experiment: off-target signal loss in HeLa-CEM21 co-culture – HeLa F-luc CTL cells, cherry-picked, counter-screen for HIV-1 Env fusion inhibitor project, dose response (AID 652040); settings: HeLa-F-luc CTL cells with CEM21, firefly luciferase counterscreen; series mostly up to 35 µM; activity change, negative = inhibition: at the top concentration;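 note: 0% = median of neutral control wells and -100% = doxycycline 40 µg/mL wells; more negative values mean stronger loss of luciferase signal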

Structure (SMILES) | activity change, negative = inhibition
O=c1c2ccccc2nnn1CSc1nnc(COc2ccc(Cl)cc2)n1Cc1ccco1 | 26.2% [at 16 µM]
COc1ccc(N2CCN(C(=O)C3CCC(Cn4c(=S)[nH]c5ccccc5c4=O)CC3)CC2)cc1 (stereo not given) | -0.686%
COCCCn1c(-c2ccc(S(=O)(=O)N3CCOCC3)cc2)csc1=Nc1ccccc1 | 41.7%
Cc1ccc(OCCN2CCN(c3ncnc4sc(C)c(C)c34)CC2)cc1 | -7.38%
Cc1ccc(-c2nnc(N3CCN(C(=O)COc4ccccc4)CC3)c3ccccc23)cc1 | -11%
O=C(COC(=O)c1cccc(S(=O)(=O)N2CCOCC2)c1)NCc1ccccc1 | 5.14%
O=C(Nc1ccc(Cl)cc1)C1CCCN(C2=NS(=O)(=O)c3ccccc32)C1 (stereo not given) | 28.9% [at 16 µM]
Nc1nc2c(ncn2[C@@H]2O[C@H](C(=O)NCC(c3ccccc3)c3ccccc3)[C@@H](O)[C@H]2O)c(=O)[nH]1 | 2.43%
O=C(OCCOc1cccc(Cl)c1)c1cc(S(=O)(=O)N2CCCCC2)ccc1N1CCOCC1 | -3.57%
CCOC(=O)[C@]12CCC=C1N(Cc1ccc3c(c1)OCO3)C(=O)[C@H](CC(=O)NCC13CC4CC(CC(C4)C1)C3)C2 | -46.5%
CC1(C)N=C(N)N=C(N)N1CCCCc1ccccc1 | -18.5%
O=S(=O)(NCCc1csc(-c2cccnc2)n1)c1ccc(Cl)s1 | -5.33%
CCCCCCCn1c2c(c(=N)c3c1CCC3)CCCC2 | 23.5%
c1ccc2c(c1)ncn2CCCCOc1ccc2c(c1)CCC2 | 8.22% [at 16 µM]
O=C(Nc1ccncc1)c1ccc(Cl)c(S(=O)(=O)N2CCc3ccccc32)c1 | 12.5%
COc1ccccc1N/C(N)=N/c1nc(CSc2ccc(C)cc2)cc(=O)[nH]1 | 12.7%
CS(=O)(=O)N1CCN(c2ccccc2NC(=O)C(c2ccccc2)c2ccccc2)CC1 | 24.4%
CC(C)OCCCNc1ncnc2c1[nH]c1ccccc12 | 7.69%
CCn1ncc(C2=NOC(C(=O)Nc3ccc(C)cc3)C2)c1C (stereo not given) | -3.06%
CCN1C(=O)[C@H]2[C@@H](c3ccc(C(F)(F)F)cc3)N[C@]3(CCCN(Cc4ccccc4)C3=O)[C@H]2C1=O | 40.7%

Structure (SMILES) | activity change, negative = inhibition
O=C(COC(=O)c1ncc(Cl)c(Cl)c1Cl)NCc1cccs1 | 14.1%
CC(=O)C1=C(C)NC(=S)NC1c1ccccc1 (stereo not given) | 7.35%
CCOC(=O)C1CCCN(Cc2nc(N)nc(Nc3ccc(OC)cc3)n2)C1 (stereo not given) | 0.49%
O=C(c1ccccc1)N1CCN(c2ncnc3sc4c(c23)CCC4)CC1 | -6.45%
COc1ccc(CCNC(=O)C2CCCN(Cc3nc(-c4cccc(Cl)c4)oc3C)C2)cc1OC (stereo not given) | 29.1%
C=CCN1C(=S)CC(c2ccccc2)=Nc2ccccc21 | 4.26%
COc1cc(-c2c(-c3cc(OC)c(OC)c(OC)c3)noc2C)ccc1F | 65.9%
CCc1nnc(NC(=O)[C@@H](NC(=O)c2cccc(S(=O)(=O)N(CC)CC)c2)C(C)C)s1 | 34%
Cc1oc(-c2ccc(Cl)cc2)nc1CN1CCCC(C(=O)NCc2cccnc2)C1 (stereo not given) | -6.13%
O=C(NCc1ccccc1)c1ccc(C(=O)NCc2ccccc2)cc1 | -10.1%
CC1CCCN(C(=O)c2ccc(S(=O)(=O)N3CCC(c4nc5ccccc5s4)CC3)cc2)C1 (stereo not given) | 6.01%
CCc1nc(N2CCCCC2)c2oc3ccccc3c2n1 | -2.89%
CC(C)n1c(NCCc2ccccc2)nc2c1c(=O)n(C)c(=O)n2C | -8.83%
Cc1ccc(C(=O)NCc2ccccn2)cc1S(=O)(=O)N1CCCCC1 | 34.2%
COc1ccc(N2CCn3c2nc2c3c(=O)n(CCCc3ccccc3)c(=O)n2C)c(OC)c1 | -6.64% [at 16 µM]
Clc1ccc2c(c1)C1=C(C(c3ccncc3)O2)C(c2ccc(Br)cc2)n2ncnc2N1 (stereo not given) | 53.7% [at 16 µM]
COc1ccc(/C(C)=N/NC(=O)c2cccc(S(=O)(=O)N3CCCC3)c2)c(O)c1 | 27.9% [at 8 µM]
N#Cc1c(NCc2ccccc2)ccnc1NCc1cccnc1 | -7.24%
C=CC[n+]1c(-c2ccc(OC)c(OC)c2)csc1NNC(=O)Nc1ccccc1 | 22.1%
COc1ccc(C)cc1NC(=O)CCNS(=O)(=O)c1ccc2c(c1)CC(C)N2C(C)=O (stereo not given) | 8.94%
